# System: U-2932
# Experiment: growth inhibition by drug plus 177Lu-lilotomab satetraxetan (1 - RLU/untreated control) (fraction); higher = stronger inhibition
# Settings: 10 nM; time (day): 4; 177Lu-lilotomab satetraxetan 1 ug/ml
# Procedure, shortened: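 A radiolabelled anti-CD37 antibody conjugate (~600 MBq/mg) was applied for 18 h at 0.5 µg/ml to RIVA and 1 µg/ml to U-2932 cells, with untreated cells run alongside. All cells were washed and seeded at 3,000 cells/well onto library-printed plates at 10/100 nM (RIVA) or 10/1,000 nM (U-2932). Growth inhibition was based on RealTime-Glo luminescence compared with untreated no-drug wells. Daily reads began on day 3 after 1 h at 37°C, with each value being 1 − RLU/mean of the 48 such wells on that plate.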
row,Structure (SMILES),growth inhibition by drug plus 177Lu-lilotomab satetraxetan
1,CNCc1ccc(-c2[nH]c3cc(F)cc4c3c2CCNC4=O)cc1,0.0426
2,O=C(O)c1ccc(-c2c[nH]c3ncc(-c4ccccc4)cc23)cc1C1CCCC1,0.0274
3,CC(=O)c1c(C)c2cnc(Nc3ccc(N4CCNCC4)cn3)nc2n(C2CCCC2)c1=O,0.0266
4,CCN(CC)CCCCNc1ncc2cc(-c3cc(OC)cc(OC)c3)c(NC(=O)NC(C)(C)C)nc2n1,0.00417
5,CCC(C)(C)C(=O)O[C@H]1C[C@@H](C)C=C2C=C[C@H](C)[C@H](CC[C@@H]3C[C@@H](O)CC(=O)O3)[C@H]21 [Simvastatin (Zocor)],-0.0212
6,CC[C@H](Nc1ncnc2[nH]cnc12)c1nc2cccc(F)c2c(=O)n1-c1ccccc1,-0.0707
7,CC(C=CC(=O)NO)=CC(C)C(=O)c1ccc(N(C)C)cc1 (stereo not drawn) [Trichostatin A (TSA)],0.0461
8,COc1ccc2c3n(c(=NC(=O)c4cccnc4)nc2c1OC)CCN3,0.066
9,NC(=O)c1ccc(-c2nc(-c3ccccn3)c(-c3ccc4c(c3)OCO4)[nH]2)cc1,0.129
10,CNC(=O)c1cc(Oc2ccc(NC(=O)Nc3ccc(Cl)c(C(F)(F)F)c3)c(F)c2)ccn1 [Regorafenib (BAY 73-4506)],0.179
11,Cc1cnc(Nc2ccc(OCCN3CCCC3)cc2)nc1Nc1cccc(S(=O)(=O)NC(C)(C)C)c1,-0.0475
12,CCOc1ccc(Nc2nc(-c3c(C)nc4ccccn34)cs2)cc1,0.185
13,CC(C)C[C@H](NC(=O)[C@H](Cc1ccccc1)NC(=O)c1cnccn1)B(O)O [Bortezomib (Velcade)],0.967
